HT1080 IDH1KD tx: HT-1080 IDH1 knockdown cell toxicity (counter line); HT-1080 IDH1 knockdown viability, ATP luminescence, 48 h; Potency, µM (series often up to 46.1 µM), inactives show top-dose activity, negative = toxicity, hits mostly cytotoxic; actives 2% (n = 360,000);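 note: potency is the fitted concentration of half-maximal effect; 0% = DMSO wells and -100% = cell-free medium wells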
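Knockdown cells (IDH1KD HT-1080) received compounds 2 h after plating at 750 cells/well and were kept 48 h at 37 °C in 5% FBS RPMI. A CellTiter-Glo luminescence read gave % activity for curve fitting.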
DT40 TDP1 no CPT: qHTS for Inhibitors of human tyrosyl-DNA phosphodiesterase 1 (TDP1): qHTS in cells in absence of CPT; DT40 Tdp1-/- hTDP1 cells, no CPT, ATP luminescence, 48 h; Potency, µM (doses to about 46.2 µM), inactives show at the top dose activity change, negative = growth inhibition, actives largely listed as inhibitors; actives 15% (n = 420,000); AID 686978, 2013; note: potency is the fitted concentration of half-maximal effect; nearly all actives have a fitted effect of over 55% in size
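Growth of hTDP1-complemented DT40 Tdp1-knockout cells is measured by ATP luminescence after at least 48 hr compound exposure at 37 °C, with DMSO substituting for the 20 nM CPT used in the parallel screen.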
IL-1B inflam inh: inhibitors of inflammasome signaling (IL-1 beta secretion); THP-1 LPS/ATP IL-1B secretion, AlphaLISA, 16 h; active compounds read low; actives 4.7% (n = 360,000); activity change, % at 57.5 µM; AID 743279; in the data active = activity change below about -50%; inconclusive = mostly about -30% to -49%
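THP-1 cells pretreated 1 hr with compounds (up to 57.5 uM final), then stimulated with LPS (250 ng/mL final) plus ATP (1.25 mM final); secreted IL-1B measured by AlphaLISA after 16 hr, decreased signal indicating inhibition.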
DT40 TDP1 CPT: growth inhibition of DT40 Tdp1-/-;hTDP1 cells with camptothecin (screen for TDP1 inhibitors). Potency, µM (series often up to 46.2 µM), for the others: at the highest dose activity change, negative = growth inhibition, usual class: inhibitors. chicken DT40 Tdp1-/-;hTDP1 cells + 20 nM CPT, ATP luminescence, 48 h. AID 686979. actives 12% (n = 420,000); note: potency is the fitted concentration of half-maximal effect; nearly all actives have a fitted effect of over 55% in size
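Chicken DT40 Tdp1-/- cells stably complemented with human TDP1 were seeded at 400 cells/well in medium containing 20 nM camptothecin, exposed to pin-transferred compounds, and grown at 37 °C for at least 48 hr. Viability was read as ATP luminescence.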
HT1080NT lethal: kills 2HG-producing HT-1080-NT fibrosarcoma cells. HT-1080-NT fibrosarcoma viability, CellTiter-Glo ATP luminescence, 48 h. Potency, µM (top dose mostly 46.1 µM), without a hit: at the top dose activity, negative = less viability, hits mostly cytotoxic. actives 1.6% (n = 360,000);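 note: NT is the 2HG producing partner of a matched IDH1 knockdown line; potency is the fitted concentration of half-maximal effect; 0% = DMSO-treated cells and -100% = media-only wells without cells; nearly all actives have a fitted effect of over 55% in size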
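Compounds were tested in concentration-response format on HT-1080-NT cells for 48 hours at 37 degrees C. Cell viability came from CellTiter-Glo luminescence; curves were classified by r2, response magnitude and activity.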
Starred values were filed as active, the others as inactive. Only some compounds are listed: those with a hit (about 19% of all), similar ones and a draw of the others. Unless noted, calls come from the whole dose curve; as a rule, active = well fitted curve in the direction sought with a large enough effect; inconclusive = small, poorly fitted or top-dose-only effect, or another doubt; inactive = no such curve, though single readings can be large; an effect the other way counts as inactive or inconclusive. Unless noted, % is set by controls: 0 for no effect and ±100 for the full control effect.

Screening COc1ccc(C(=O)C[n+]2cccc3cccc(O)c32)cc1 returned DT40 TDP1 no CPT -8.9% and DT40 TDP1 CPT 2.1%.
`N#CC(c1ccccn1)(c1ncc(C(F)(F)F)cc1Cl)N1CCOCC1` (stereo not drawn) gave HT1080 IDH1KD tx 2.2%, DT40 TDP1 no CPT -10.0%, IL-1B inflam inh -4.4, DT40 TDP1 CPT -7.5% and HT1080NT lethal 2.0%.
Screening Cc1cccn2c(=O)c3cc(C(=O)NCc4ccco4)c(=N)n(CCc4ccccc4)c3nc12 returned HT1080 IDH1KD tx -6.8%, DT40 TDP1 no CPT 14.6µM*, IL-1B inflam inh -84.6*, DT40 TDP1 CPT -96.0% and HT1080NT lethal -22.3%.
For CC(=O)N1CC(=O)N(Cc2ccccc2)/C(=C/c2ccccc2)C1=O the results were HT1080 IDH1KD tx -7.8%, DT40 TDP1 no CPT -21.2%, IL-1B inflam inh -0.5, DT40 TDP1 CPT -25.2% and HT1080NT lethal 1.3%.
CCCCOC(=O)C1=C(C)Nc2nnnn2C1c1ccccc1Cl (stereo not drawn) was read as HT1080 IDH1KD tx inconclusive, DT40 TDP1 no CPT 13µM*, IL-1B inflam inh 7.6, DT40 TDP1 CPT inconclusive and HT1080NT lethal inconclusive.
CC(=O)Nc1cccc(C(=O)NCc2ccc3c(c2)CCN3C(=O)c2ccc(F)cc2)c1 was read as DT40 TDP1 no CPT 16.4µM* and DT40 TDP1 CPT 20.6µM*.
CCc1ccc(C(=O)NC(=S)NCc2cccnc2)cc1 was read as HT1080 IDH1KD tx -10.3%, DT40 TDP1 no CPT -16.6%, IL-1B inflam inh inconclusive, DT40 TDP1 CPT inconclusive and HT1080NT lethal -12.2%.
Screening COc1ccccc1-c1noc(-c2ccccc2C(=O)NCC2CCCO2)n1 (stereo not drawn) returned HT1080 IDH1KD tx -15.0%, DT40 TDP1 no CPT -10.5%, IL-1B inflam inh 12.2, DT40 TDP1 CPT -24.6% and HT1080NT lethal -18.8%.
Screening O=C(NC(=S)N1CCN(c2ccc([N+](=O)[O-])cc2Cl)CC1)c1ccco1 returned HT1080 IDH1KD tx -0.3%, DT40 TDP1 no CPT 16.4µM*, IL-1B inflam inh 11.1, DT40 TDP1 CPT 20.6µM* and HT1080NT lethal 5.2%.
Screening C/C(=N\Nc1nnc2c3ccccc3n(C)c2n1)c1ccc(C)o1 returned HT1080 IDH1KD tx -15.7%, DT40 TDP1 no CPT inconclusive, IL-1B inflam inh -65.2*, DT40 TDP1 CPT -18.1% and HT1080NT lethal -13.3%.
`Cc1ccc(N(CC(=O)O)S(C)(=O)=O)cc1` gave HT1080 IDH1KD tx 9.1%, DT40 TDP1 no CPT -14.8%, IL-1B inflam inh 7.3, DT40 TDP1 CPT 18.4% and HT1080NT lethal 8.8%.
`Cc1ccc(C)c(N2CCN(C(=O)Nc3cn(CC(C)C)c(=O)c4ccccc34)CC2)c1` gave DT40 TDP1 no CPT 16.4µM* and DT40 TDP1 CPT 13µM*.
`COCc1cc(C)nc2sc(C(=O)Nc3cc(C)ccc3F)c(N)c12` gave DT40 TDP1 no CPT inconclusive and DT40 TDP1 CPT -14.0%.
For O=C(NCc1ccccc1)c1cc(C2CCCN(C(=O)c3ccccc3)C2)on1 (stereo not drawn) the results were HT1080 IDH1KD tx 1.2%, DT40 TDP1 no CPT 1.1%, IL-1B inflam inh -1.3, DT40 TDP1 CPT -24.4% and HT1080NT lethal 0.7%.
Screening CN1CCS/C1=C/C=C1/SC(=S)N(Cc2ccccc2)C1=O returned HT1080 IDH1KD tx -14.4%, DT40 TDP1 no CPT inconclusive, IL-1B inflam inh -2.2, DT40 TDP1 CPT inconclusive and HT1080NT lethal 0.0%.
`CCCCCCCNC(=O)C1(CC2CC(c3ccccc3)=NO2)CCN(C(=O)OC(C)(C)C)CC1` (stereo not drawn) gave HT1080 IDH1KD tx 13.0%, DT40 TDP1 no CPT 18.4µM*, IL-1B inflam inh -4.1, DT40 TDP1 CPT inconclusive and HT1080NT lethal 4.4%.

From PubChem
